Assay outcomes (PubChem)
POLI inh – DNA polymerase iota (human) inhibition; 390,000 compounds, 1% hits; AID 588590; Potency, µM (titrated, usually from 115 µM), most hits filed as inhibitors; Pol iota fluorescent replication assay, 10 min; Q9UNA4
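Pol iota at 10 nM preincubated 15 min with compounds at room temperature; reaction started with fluorescent substrate, 50 nM final. Fluorescence read kinetically at 0 and 10 min; buffer-only wells as negative control.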
PI5P4K alpha inh – blocks human PI5P4K alpha kinase activity; PI5P4Kalpha enzyme, ADP-Glo luminescence, 60 min; stronger effect = lower value; max response, %; 330,000 compounds, 1.2% hits; AID 652105; active = max response of -50% or lower; inconclusive = between -30% and -50%; inactive = -30% or higher; note: value at the top dose of about 77 µM
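Controls without substrate or without enzyme flank wells where PI5P4Kalpha converts substrate using 5 microM ATP (final). Incubation lasts 60 minutes at room temperature; ADP formed is read by ADP-Glo luminescence.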
WRN inhibitor – WRN helicase (human) inhibition | Q14191 | WRN helicase unwinding, fluorescent forked duplex, kinetic | Potency, µM (doses to about 114 µM), actives largely listed as inhibitors | 360,000 compounds, 0.46% hits | AID 651768; note: nearly all actives have a fitted effect of over 55% in size
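Fluorescence dequenching readout, ex 525 nm/em 598 nm, kinetic mode: forked duplex DNA (100 nM final) with adjacent fluorophore and quencher unwound by WRN (20 nM final) with 2 mM ATP. Compound preincubation 15 min, room temperature.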
POLB inh – DNA polymerase beta (human) inhibition. P06746. Pol beta primer extension/strand displacement, fluorescence kinetic. Potency, µM (doses to about 114 µM), usual class: inhibitors. 340,000 compounds, 1.3% hits. AID 485314
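Values derive from four-parameter Hill fits of normalized kinetic data: reads at 0 and 10 min following addition of 50 nM substrate to 10 nM Pol beta preincubated 15 min with compound.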
POLK inh – inhibitors of human DNA polymerase kappa | purified Pol kappa, fluorescent DNA synthesis assay, 10 min | 400,000 compounds, 0.53% hits | Potency, µM (highest dose often 107 µM), usual class: inhibitors | AID 588579 | Q9UBT6
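Pol kappa 10 nM + cpd, 15 min RT; start w/ substrate 50 nM final; fluorescence kinetic read, 0 and 10 min. Neg ctrl: buffer, no enzyme.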
Pol eta inh – inhibitors of human DNA polymerase eta; recombinant Pol eta, fluorescent DNA replication assay; Potency, µM (top dose mostly 114 µM), hits mostly inhibitors; 390,000 compounds, 1.2% hits; AID 588591
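Fluorescent replication assay: 50 nM final substrate added after a 15 min room-temperature compound preincubation with 10 nM enzyme. Signal taken at 0 min and again at 10 min.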
Numbers stand for hits; . = inactive; ? = inconclusive; / = no result given; [ ] = remark or other dose. Hits are enriched below; roughly 2.8% of the tested compounds scored in any of these assays. Unless noted, calls come from the whole dose curve; as a rule, active = well fitted curve in the direction sought with a large enough effect; inconclusive = small, poorly fitted or top-dose-only effect, or another doubt; inactive = no such curve, though single readings can be large; an effect the other way counts as inactive or inconclusive.

SMILES | POLI inh | PI5P4K alpha inh | WRN inhibitor | POLB inh | POLK inh | Pol eta inh
Cc1cc(/C=C2/C(=O)NC(=O)N(c3ccccc3)C2=O)c(C)n1-c1ccc(F)cc1 | ? | . | . | / | . | ?
COc1ccc(CN2C(=O)NC(=O)/C(=C\c3cccc(OC)c3OC)C2=O)cc1 | . | . | ? | . | . | .
CC(=O)CC(c1ccccc1)c1c(O)c2cccc(O)c2oc1=O (stereo not given) | / | / | / | / | . | /
[Hg+][c]1ccccc1 | 14µM | / | / | / | .[19.4 µM] | /
O=C(O)c1ccc[nH]c1=S | ? | . | . | . | . | .
c1nc[n]([Sn]([CH]2CCCCC2)([CH]2CCCCC2)[CH]2CCCCC2)n1 | / | / | / | / | . | /
CC(=O)Nc1ccc(OC(=O)N2CCN(/[N+]([O-])=N/Oc3ccc([N+](=O)[O-])cc3[N+](=O)[O-])CC2)cc1 | ? | / | / | / | . | /
Cc1cc(C=C2C(=O)N(C)C(=O)N(C)C2=O)c(C)n1-c1ccccc1 | . | . | . | . | . | .
N=C(N)c1ccc(-c2ccc(-c3ccc(C(=N)N)cc3)o2)cc1 | 10µM | / | / | / | 13µM | /
O=C(O)CSCC(=O)N(Cc1ccccc1)c1nc(-c2ccccc2)c(-c2ccccc2)s1 | 50.1µM | . | . | 50.1µM | ? | ?
N=C(N)c1ccc(CS(=O)(=O)F)cc1 | / | / | / | / | . | /
O=C(Nc1ccc2nc(SCC(=O)N3CCCc4ccccc43)sc2c1)c1cccc(F)c1 | . | / | / | ? | . | .
CN(C)c1ccc(/C=C/C=C2/C(=O)NC(=O)N(c3ccccc3)C2=O)cc1 | ? | -78 | 18µM | . | . | ?
C/C(=N\NC(=O)c1ccccc1O)c1c(O)n(Cc2ccccc2)c(=O)[nH]c1=O | . | -70.8 | . | . | . | .
CCCCC(=O)N/N=C/c1c(O)n(CCc2ccc(OC)c(OC)c2)c(=O)[nH]c1=O | . | . | . | . | . | .
CCOC(=O)N(C)C(=O)CSP(=S)(OCC)OCC | / | / | / | / | . | /
CCCCn1c(O)c(/C=N/NC(=O)c2ccncc2)c(=O)[nH]c1=S | . | ? | 31.6µM | ? | . | ?
O=C1NC(=O)C(=Cc2ccc(-c3ccc(S(=O)(=O)N4CCOCC4)cc3)o2)C(=O)N1 | 25µM | ? | . | . | . | .
CCOC(=O)c1ccccc1NC(=O)c1c(O)[nH]c(=S)[nH]c1=O | . | . | . | / | . | .
Cc1ccc(N2C(=O)/C(=C/c3ccc(CN(CCC#N)S(C)(=O)=O)o3)C(=O)NC2=S)cc1C | / | / | / | 20µM | / | /
CC(C)NC(=O)C(C)N1CCN(S(=O)(=O)c2ccc3ccccc3c2)CC1 (stereo not given) | . | . | . | . | . | .
O=C(O)Cn1cc(/C=C2\C(=O)NC(=O)N(c3ccc(Cl)cc3)C2=O)c2ccccc21 | ? | . | ? | . | . | ?
CSc1ncc(/C=C2/C(=O)NC(=O)N(C3CCCCC3)C2=O)cn1 | ? | -57 | ? | . | . | .
Cc1ccc(CNC(=O)C(=O)NCC(c2cccnc2)N2CCN(c3ccc(F)cc3)CC2)cc1 (stereo not given) | . | / | / | ? | . | .
Cc1ccc(N2C(=O)NC(=O)/C(=C\C=C\c3ccco3)C2=O)cc1 | 18µM | . | ? | ? | . | 50µM
SMILES | POLI inh | PI5P4K alpha inh | WRN inhibitor | POLB inh | POLK inh | Pol eta inh
O=C(NCc1ccc(Cl)cc1)C1CCCN(C(=O)c2cnn(-c3ccc(F)cc3)c2-n2cccc2)C1 (stereo not given) | . | / | / | . | . | .
CC/C(CC(c1ccccc1)c1c(O)c2ccccc2oc1=O)=N\NC(N)=S (stereo not given) | ? | . | . | ? | ? | 28µM
Cc1cccc(N2C(=O)NC(=O)/C(=C\C=C\c3ccco3)C2=O)c1 | 13µM | . | . | ? | . | ?
O=S(=O)(Nc1c(O)ccc2ccccc12)c1ccc(F)cc1 | ? | . | 50µM | / | . | .
Cc1cc(C=C2C(=O)NC(=O)NC2=O)c(C)n1-c1cccnc1 | . | -58 | . | . | . | .
CC1=Nc2ccccc2/C1=C/c1c(O)[nH]c(=O)[nH]c1=O | ? | . | . | . | . | .
COc1ccc(CCn2c(O)c(/C=N/NC(=O)c3ccncc3)c(=O)[nH]c2=O)cc1OC | . | -82.4 | . | . | . | .
O=C1CCC2(O)C3Cc4ccc(O)c5c4C2(CCN3Cc2ccoc2)C1O5 (stereo not given) | / | . | . | / | / | 28.2µM
NCCc1c[nH]c2ccc(O)cc12 | / | / | / | / | . | /
CC(=O)Oc1c2c(c(CC=C(C)C)c3c1C(=O)C1=CC4CC5C(C)(C)OC(C/C=C(\C)C(=O)O)(C4=O)[C@]15O3)OC(C)(CCC=C(C)C)C=C2 (stereo not given in full) | / | / | / | / | 25µM | /
CC(Cc1ccc(C(C)(C)C)cc1)CN1CCCCC1 (stereo not given) | / | / | / | / | . | /
O=C1NC(=O)N(Cc2ccccc2)C(=O)/C1=C/N1CCCc2ccccc21 | ? | . | . | . | . | .
COc1ccc(CN2C(=O)NC(=O)/C(=C/c3ccc([N+](=O)[O-])o3)C2=O)cc1 | / | / | / | 6.3µM | / | /
O=C(O)CO | / | / | / | / | . | /
C[C@]12CC[C@H]3[C@@H](CC[C@@]45O[C@@H]4C(=O)C(C#N)C[C@]35C)[C@@H]1CC[C@@H]2O (stereo not given in full) | / | / | / | / | .[19.4 µM] | /
